Data taken from PubChem BioAssay AID434947 (Broad Institute, 2010).
In all, about 2,200 compounds went through this assay and about 15 (0.7%) were called active. Many of the other results were omitted from the sample, so actives are more common in it than they were. Values without a mark were called inactive.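 How the source made its calls: active means fitted half-maximal concentration for loss of luminescence signal no more than a set limit of log units above the top tested concentration; inconclusive means flat fit with 30 to 70% signal loss, or invalid fit; inactive means half-maximal concentration above that set limit.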

Assay: inhibitors of ADP-Glo detection reagents, dose response, artefact control for GSK3beta inhibitor project, biochemical, luminescence, cell-free, homogeneous (AID 434947);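 further: kinase-free counter screen of ADP-Glo detection reagents for GSK3beta hits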
Details: 5 uM ADP

Row | SMILES | EC50
1 | Cc1ccc(-c2nc(Nc3cccc(O)c3)c3ccccc3n2)cc1 | > 30 µM
2 | Cc1ccc2nc3c(cc2c1)c(NC(=O)c1ccccn1)nn3CC(C)C | > 30 µM
3 | COC(=O)c1cn(NC(=O)c2cccnc2)c(=O)c2ccccc12 | > 30 µM
4 | COc1cc(C(c2nnnn2C(C)(C)C)N2CCN(c3nc4ccccc4s3)CC2)ccc1O (stereo unspecified) | > 30 µM
5 | CCSc1nc2sc3c(c2c(=O)n1-c1ccccc1)CCN(C)C3 | > 30 µM
6 | CCCCC(CC)C(=O)Nc1ncc([N+](=O)[O-])s1 (stereo unspecified) | > 30 µM
7 | Cc1nc(NCCCn2ccnc2)c2ccccc2n1 | > 30 µM
8 | COc1cc(/C=C2/SC(=Nc3ccc(O)cc3)NC2=O)ccc1O | > 30 µM
9 | CCn1c(SCC(=O)Nc2nccs2)nnc1C1CC1 | > 30 µM
10 | COc1ccc(NC(=O)c2sc(SC)nc2N)cc1 | > 30 µM
11 | CN(C)Cc1c(O)ccc2c(=O)c(-c3ccccc3)c(C(F)(F)F)oc12 | > 30 µM
12 | CCCN(CCC)CCCNc1ccc2nnc(-c3ccc(F)cc3)n2n1 | > 30 µM
13 | OCCNc1nc(-c2cccnc2)nc2ccccc12 | > 30 µM
14 | CCc1nnc(NC(=O)c2cc(-c3ccccc3)nn2-c2ccccc2)s1 | > 30 µM
15 | N#CCCn1cc(/C=N/O)c(-c2cccc([N+](=O)[O-])c2)n1 | > 30 µM
16 | Cc1cccc(OCc2nnc(SCC(=O)Nc3sc(C)c(C)c3C#N)n2C)c1 | > 30 µM
17 | Nc1nc(NCCc2ccccc2)nc(NCCO)c1[N+](=O)[O-] | > 30 µM
18 | Cc1ccc(S(=O)(=O)NCC2COc3ccccc3O2)cc1 (stereo unspecified) | > 30 µM
19 | Cc1ccccc1-c1nnc(SCc2ccc(F)cc2)o1 | > 30 µM
20 | CC1(C)CC(=O)C2=C(C1)Nc1ccccc1NC2c1ccc(F)cc1 (stereo unspecified) | > 30 µM
21 | CCOC(=O)/C(C#N)=C/c1cn(CCC(=O)O)nc1-c1ccccc1 | > 30 µM
22 | Cc1ccc2sc(N3CCN(CCNC(=O)c4ccco4)CC3)nc2c1C | > 30 µM
23 | Cc1nn(-c2ccccc2)c2c1cc1c(=O)n(C)c(=O)nc-1n2-c1ccccc1F | > 30 µM
24 | CCn1c(/C=C/N(C(C)=O)c2ccccc2)[n+](CC)c2ccc(Cl)cc21 | > 30 µM

Row | SMILES | EC50
25 | COc1ccc(-c2nn(-c3ccccc3)cc2N)cc1 | > 30 µM
26 | CC1(C)CC(=O)C=C(Nc2ccc3c(c2)OCCO3)C1 | > 30 µM
27 | COc1cccc(N=Nc2c(N)[nH][nH]c2=O)c1 | > 30 µM
28 | CCNC(=S)Nc1ccc2cn[nH]c2c1 | > 30 µM
29 | COc1cccc2cc(C(=O)CS(=O)(=O)c3ccc(C)cc3)c(=O)oc12 | > 30 µM
30 | CNc1nc(N)c([N+](=O)[O-])c(NCC2CCCO2)n1 (stereo unspecified) | > 30 µM
31 | CC(C)N1C(=O)N(c2ccc(Cl)cc2)C(C)(O)CC1(C)C (stereo unspecified) | > 30 µM
32 | NC(=O)c1ccc(Oc2ccc(Cl)c3ccccc23)c([N+](=O)[O-])c1 | > 30 µM
33 | CCOc1cc(C2c3c(n[nH]c3C)C(=O)N2c2ccc(Br)cc2)ccc1O (stereo unspecified) | > 30 µM
34 | COc1cccc(C(N)=O)c1 | > 30 µM
35 | O=C(CCc1ccccc1)Nc1ccc2c(c1)OCCO2 | > 30 µM
36 | CC1=NN(C(=O)CCc2ccc3c(c2)OCO3)C(O)(C(F)(F)F)C1 (stereo unspecified) | > 30 µM
37 | CN(C)CCCNc1ccc(-c2cc(Nc3cccc(Cl)c3)ncn2)cn1 | > 30 µM
38 | Cc1ccc(SCC(=O)N2CC(C)OC(C)C2)cc1 (stereo unspecified) | > 30 µM
39 | CCCc1cc(O)c2c(C)cc(=O)oc2c1 | > 30 µM
40 | CCN1CCc2c(sc(NC(=O)Cc3ccccc3)c2C(N)=O)C1 | > 30 µM
41 | Cc1ccc(C(=O)N/N=C2\CCCc3ccccc32)c(C)c1 | > 30 µM
42 | COc1ccc(-c2nn(-c3ccccc3)cc2CO)cc1OC | > 30 µM
43 | COc1ccc(C(=O)O/N=C(\N)c2ccccn2)cc1 | 15.5 µM (active)
44 | COc1cccc2cc(C(=O)OC(C)C(=O)c3ccc(C)cc3)c(=O)oc12 (stereo unspecified) | > 30 µM
45 | COc1ccc(Cl)cc1NC(=O)CS(=O)(=O)c1cccc2nsnc12 | > 30 µM
46 | CCCOc1ccc(-c2c(C(=O)N/N=C(\C)c3ccco3)nnn2-c2nonc2N)cc1 | > 30 µM
47 | CCC(=O)Nc1ccc(Nc2nc(C)c([N+](=O)[O-])c(Nc3ccc(NC(=O)CC)cc3)n2)cc1 | > 30 µM
48 | CSc1nc2c(c(=O)[nH]1)C(c1ccccc1)C1=C(CC(C)(C)CC1=O)N2 (stereo unspecified) | > 30 µM

Row | SMILES | EC50
49 | O=C1Nc2cc(C(=O)NCCCN3CCOCC3)ccc2S/C1=C/c1ccccc1F | > 30 µM
50 | COCCOc1ccc(C(F)(F)F)cc1NC(=O)COC(=O)c1cc[n+]([O-])cc1 | > 30 µM
51 | COc1cccc(C(=O)Nc2nnc(C(C)C)s2)c1 | > 30 µM
52 | CC(=O)Oc1cc(C)cc2oc(=O)cc(-c3ccccc3)c12 | > 30 µM
53 | CC(C)OCCCN1CN(S(=O)(=O)c2cccc(Cl)c2)c2nc3ccccc3nc21 | > 30 µM
54 | O=C(Nc1ccccc1)Nc1ccncc1 | > 30 µM
55 | CCCCn1nc(NC(=O)CCC)c2cc3cc(OC)ccc3nc21 | > 30 µM
56 | CC(=O)C(Sc1ccc2nnc(-c3ccc(F)cc3)n2n1)C(C)=O | > 30 µM
57 | CC(C)c1ccc(NC2=CC(=O)CC(C)(C)C2)cc1 | > 30 µM
58 | CC(C(=O)NCc1ccccc1)n1cc([N+](=O)[O-])cn1 (stereo unspecified) | > 30 µM
59 | CCOc1ccc(/C=N/Nc2ccccn2)cc1OC | > 30 µM
60 | c1ccc(CNc2nc(-c3cccnc3)nc3ccccc23)cc1 | > 30 µM
61 | CC(C)CCNc1nc(N)c([N+](=O)[O-])c(NC2CCCCC2)n1 | > 30 µM
62 | COc1cccc(C(=O)Nc2ccc(C(=O)NCC(C)C)cc2)c1 | > 30 µM
63 | CCc1ccc(CNC(=O)C2CCC(=O)N(CCc3ccc(Cl)cc3)C2)nc1 (stereo unspecified) | > 30 µM
64 | Cc1csc2c(=O)n(CCO)c(=O)[nH]c12 | > 30 µM
65 | COc1cccc(/C=N/Nc2cc(Cl)nc(C)n2)c1O | > 30 µM
66 | NNC(=O)CNC(=O)c1ccc(F)cc1 | > 30 µM
67 | COc1ccc(C(=O)O/N=C(\C)c2ccccc2)cc1 | 24 µM (active)
68 | Cc1cc([N+](=O)[O-])c(C)cc1-c1ccc(/C=N/n2cnnc2)o1 | > 30 µM
69 | CN1CCN(c2ccccc2NC(=O)c2ccc(Br)o2)CC1 | > 30 µM
70 | Nc1nc(NCCCN2CCOCC2)nc(Nc2ccc(Cl)cc2)c1[N+](=O)[O-] | > 30 µM
71 | COc1ccc(C(=O)OCCc2ccc(O)cc2)cc1 | > 30 µM
72 | CN(C)S(=O)(=O)c1cc(NC(=O)COC(=O)Cc2ccc(Br)cc2)ccc1Cl | > 30 µM

Row | SMILES | EC50
73 | CCOC(=O)c1nnn(-c2nonc2N)c1CN(CC)CC | > 30 µM
74 | Cc1cc(C(=O)c2ccccc2)c(NC(=O)CN2CCOCC2)s1 | > 30 µM
75 | CC1CCN(Cc2c(C(=O)N/N=C/c3ccccc3O)nnn2-c2nonc2N)CC1 | > 30 µM
76 | O=C(COc1ccccc1[N+](=O)[O-])N/N=C/c1ccccn1 | > 30 µM
77 | CC(C)CCNc1nc(N)c([N+](=O)[O-])c(NCC2CCCO2)n1 (stereo unspecified) | > 30 µM
78 | Clc1ccc(-c2nnc(-c3ccccc3)c(N3CCSCC3)n2)cc1 | > 30 µM
79 | COc1ccc(OC)c(C(O)c2coc3ccc(O)c(CN(C)C)c23)c1 (stereo unspecified) | > 30 µM
80 | COC(CNC(=O)CCc1c(C)nc2c(c(C)nn2-c2ccc(C)cc2)c1C)OC | > 30 µM
81 | Cc1[nH]nc2c1C(c1ccc(N(C)C)cc1)C1=C(CC(C)(C)CC1=O)N2 (stereo unspecified) | > 30 µM
82 | N#Cc1c(N)n(-c2cccc(O)c2)c2nc3ccccc3nc12 | > 30 µM
83 | CCCCn1nc(NC(=O)COC)c2cc3cc(OC)ccc3nc21 | > 30 µM
84 | COC(=O)C1=C(C)N(Cc2ccccc2)C(=NCc2ccc(OC)cc2)N[C@H]1c1cccc(F)c1 | > 30 µM
85 | N#Cc1cccc(-c2nnc(SCc3ccccc3C#N)o2)c1 | > 30 µM
86 | Cc1ccc(C(=O)O/N=C(\N)c2ccccn2)c(C)c1 | 17.6 µM (active)
87 | Cc1cc(NC(=O)CSc2nnc(C3CC3)n2Cc2ccccc2)no1 | > 30 µM
88 | COc1cccc(C(=O)Nc2nc3ccccc3s2)c1 | > 30 µM
89 | COc1ccc(C(=O)c2sc(Nc3ccccc3)nc2C)cc1 | > 30 µM
90 | CCCc1cc(=O)[nH]c(SCCOc2ccc(OCC)cc2)n1 | > 30 µM
91 | COc1ccc2nc(Cl)cc(Cl)c2c1 | > 30 µM
92 | O=C(N/N=C/c1ccc(-c2ccc(Cl)c(C(=O)O)c2)o1)c1cc2c(ccc3ccccc32)o1 | > 30 µM
93 | CC1(C)CC2CC(C)(CN2S(=O)(=O)c2ccc(C(=O)Nc3ccc(Cl)c(S(=O)(=O)N4CCOCC4)c3)cc2)C1 (stereo unspecified) | > 30 µM
94 | O=C(Nc1ccnn1C1CCN(Cc2cccc(OCCO)c2)CC1)C1CCCC1 | > 30 µM
95 | CCOC(=O)c1cnc2c(C)cccc2c1Nc1ccc(N2CCOCC2)cc1 | > 30 µM
96 | Cc1ccc2c(C)c(C(=O)Nc3nnc(C)s3)oc2c1 | > 30 µM
